# Compound activity as filed in PubChem.
# FBPA Giardia inh: blocks Giardia fructose-bisphosphate aldolase activity; A8B2U2; AID 2451; 0.71% of 290,000 active; purified Giardia FBPA; Potency, µM (doses to about 59.6 µM), for inactives: at the top dose activity, negative = inhibition, hits mostly inhibitors; further: potency means the concentration at half of the fitted maximal effect; nearly all actives have a fitted effect of over 55% in size
# Target sequence (A8B2U2 whole entry, looked up): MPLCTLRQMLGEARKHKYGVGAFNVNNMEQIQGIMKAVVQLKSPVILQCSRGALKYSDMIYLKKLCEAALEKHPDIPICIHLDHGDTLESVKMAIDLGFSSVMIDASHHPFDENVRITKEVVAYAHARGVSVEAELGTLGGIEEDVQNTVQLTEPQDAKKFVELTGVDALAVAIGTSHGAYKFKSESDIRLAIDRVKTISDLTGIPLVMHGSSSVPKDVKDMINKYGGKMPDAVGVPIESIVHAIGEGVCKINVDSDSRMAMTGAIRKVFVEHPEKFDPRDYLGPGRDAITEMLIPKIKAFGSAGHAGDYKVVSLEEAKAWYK
#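 40 nM FBPA preincubated 10 min at RT with compound (up to 57.5 uM final), then substrate plus GAPDH/TPI/NAD/arsenate coupling and diaphorase/resazurin added. Fluorescence read after 20 min at RT, 525/598 nm.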
# HCMV antiviral: human cytomegalovirus inhibition | HFF cells, HCMV-luciferase reporter, 72 h; stronger effect = lower value | activity change, negative = inhibition, % at 57.5 µM | 4.5% of 410,000 active | AID 1259415; in the data active means activity change below about -60%; inconclusive means no clear call, values can overlap the other calls; inactive means above about -39%
#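 After 16 h attachment at 37C, HFF cells received test compound and HCMV-luciferase (1 PFU/cell); reporter luminescence read 72 h later, data normalized against buffer-only and known inhibitor Salinomycin.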
# FMDV antiviral: foot and mouth disease virus antiviral activity; Potency, µM (top dose mostly 57.9 µM), without a hit: at the top dose activity change, negative = inhibition, usual class: inhibitors; FMDV antiviral cell-based qHTS; 1.2% of 410,000 active; AID 1159524; calls by dose curve; tested in HEK293T cells; further: read-out not given here; potency means the concentration at half of the fitted maximal effect; nearly all actives have a fitted effect of over 45% in size
# RE007 growth inh: less growth of the S. pombe RE007 Vpr strain; Potency, µM (doses to about 92.2 µM), without a hit: at the highest dose activity change, negative = less growth, actives largely listed as inhibitors; AID 651644; 0.21% of 360,000 active; S. pombe RE007 Vpr strain, BacTiter-Glo ATP luminescence, 24 h; active means well fitted falling curve with a large enough effect; inconclusive means small, poorly fitted or top-dose-only effect; inactive means no such curve, though single readings can be large or run the other way; further: potency means the concentration at half of the fitted maximal effect; nearly all actives have a fitted effect of over 50% in size
#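 Fission yeast strain RE007, carrying one chromosomally integrated HIV-1 vpr copy, was seeded at OD 0.01 in PMG+AL medium with 23 nL pinned compound. After 24 h at 30 °C and 99% humidity, viability was read by BacTiter-Glo luminescence.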
# Tb PYK inh: T. brucei pyruvate kinase inhibition. Potency, µM (highest dose often 76.8 µM), for the others: at the top dose activity, negative = inhibition, hits mostly inhibitors. TbPYK enzyme, Kinase-Glo Plus ATP luminescence, 45 min. 0.12% of 410,000 active; further: potency means the concentration at half of the fitted maximal effect; nearly all actives have a fitted effect of over 50% in size
#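 T. brucei PYK with substrate was exposed to pin-transferred compounds across a concentration series, then started with 130 uM ADP (final). After 45 min at room temperature, Kinase-Glo Plus luminescence was read, normalized and curve-fitted.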
# Sm TGR block: inhibitors of Schistosoma mansoni thioredoxin glutathione reductase; Potency, µM (doses to about 114 µM), for the others: at the highest dose activity change, negative = inhibition, hits mostly inhibitors; purified TGR, DTNB reduction, TNB absorbance 405 nm; 3% of 360,000 active; further: potency means the concentration at half of the fitted maximal effect; nearly all actives have a fitted effect of over 60% in size
#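 First, TGR (20 nM dispensed) and NADPH were mixed with compound. Second, a 15 min room-temperature incubation followed. Third, further NADPH and then DTNB were added to start the reaction. Finally, TNB absorbance was monitored kinetically.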
# * = called active by the depositor; u = inconclusive; x = no result given; ! = not active in a repeat; [ ] = another dose, or the depositor's remark. Compounds with a hit are over-represented: about 7.7% of the library has one in this group of screens. Unless noted, the call rests on the fitted dose curve; in most records, active means well fitted curve in the direction sought with a large enough effect; inconclusive means small, poorly fitted or top-dose-only effect, or another doubt; inactive means no such curve, though single readings can be large; an effect the other way counts as inactive or inconclusive. On the % scale 0 is the no-effect control and ±100 the full control effect.
SMILES,FBPA Giardia inh,HCMV antiviral,FMDV antiviral,RE007 growth inh,Tb PYK inh,Sm TGR block
CCN(CC)c1ccc(NC(=O)CNCc2ccccc2Cl)c(C)c1,u,-102.6*,10.2%,-3.9%,0.3%,-18.5%
CC1CCC(C(C)C)C(OC(=O)Cn2c(COc3ccccc3)[n+](C)c3ccccc32)C1 (centres undefined),-0.7%,-99.9*,28.2µM*,17.8%,2.2%,-17.6%
CC(C)NC(=NCc1ccc(Cl)cc1Cl)Nc1ccccc1,-0.2%,-101.0*,-29.9%,u,0.0%,-0.1%
Cc1ncc2c(c1CNC(=O)c1ccc3c(c1)OCO3)CCN(C(=O)c1cc3ccccc3n1C)C2,x,x,-1.0%,x,x,x
CC(=O)N1c2ccc(S(=O)(=O)N3CCC(C(=O)Nc4cc(C)ccn4)CC3)cc2CC1C (centres undefined),13.7%,-69.1*,u,-12.1%,0.0%,-5.9%
O=c1c2ccccc2ccc2ccccc12,x,-104.0*,7.0%,-23.4%,-9.1%,2.3%
O=C(Cc1ccc(Cl)cc1)Nc1ncc([N+](=O)[O-])s1,0.4%,9.1,-1.6%,-11.1%,2.1%,u
COc1cccc(C(=O)OCC(=O)c2ccc(S(=O)(=O)N3CCCCC3)cc2)c1OC,x,-99.6*,u,-1.5%,2.4%,-8.7%
O=C(c1ccccc1)C1C(c2ccccc2)C1[N+](=O)[O-] (centres undefined),0.7%,-2.6,-13.7%,11.1%,2.9%,8.1%
CC[C@H](C)/C=C(C)/C=C/C1=CC2=C(Cl)C(=O)[C@@](C)(OC(C)=O)C(=O)C2=CO1,x,x,-22.7%,u,-13.1%,x
Cc1ccc(C(=O)C2=C(O)C(=O)N(Cc3ccco3)C2c2ccc(N(C)C)cc2)o1 (centres undefined),x,-0.1,15.7%,3.5%,-5.1%,-22.9%
O=C(NCCc1csc(-c2ccc(F)cc2)n1)c1cccs1,x,-25.6,u,x,-3.3%,1.1%
Cc1c(/C=N/Nc2ccc(F)cc2)c(O)n(C)c(=O)c1C#N,u,-16.2,6.5%,-5.5%,-1.3%,25.1µM*
CCCCn1c(N)c(N(CC(C)C)C(=O)C2=NN(c3ccccc3)C(=O)CC2)c(=O)[nH]c1=O,x,-2.6,-4.0%,-16.0%,4.6%,89.1µM*
Cc1ccc(C(=O)Nc2nc(-c3ccccn3)cs2)s1,x,-99.6*,-12.7%,u,-2.6%,-1.0%
CCC(C)NC(=O)c1ccc(Cn2c(=O)c3cccn3c3cccnc32)cc1 (centres undefined),x,2.6,-3.3%,x,-9.7%,6.7%
COc1ccc(C(=O)CSc2nnc(-c3cnccn3)n2Cc2ccco2)cc1,-12.2%,-4.6,58.9%,2.9%,-0.6%,35.5µM*
O=C(c1cc2ccccn2n1)N1CCN(c2cccc(C(F)(F)F)c2)CC1,-0.2%,-67.7*,u,6.5%,-0.4%,67.1%
N#C/C(=C\C=C\c1ccccc1[N+](=O)[O-])C(=O)NC1CCCCC1,-8.6%,x,25.1µM*,-2.6%,-3.0%,-0.8%
CC1=CC(C)(C)N(C(=O)Nc2ccccc2)c2ccccc21,1.8%,-33.4,-8.0%,5.0%,1.9%,u
CN(C)C(=O)c1ccc(-c2ccc3ncnc(N4CCOCC4)c3c2)cc1,-1.9%,x,-29.6%,x,x,x
CCCCn1c(O)c(C(=O)/C=C/c2ccc3c(c2)OCO3)c(=O)[nH]c1=O,-5.7%,-22.6,u,-4.1%,-9.1%,-0.4%
O=C(O)C/C=C(\NC(=O)OCc1ccccc1)C(=O)OCc1ccccc1,8.1%,32.0,32.1%,-9.7%,-4.7%,15.8µM*
CCC(C(=O)Nc1cc(C(F)(F)F)ccc1Cl)n1nc(C)c2sc3ccccc3c2c1=O (centres undefined),x,16.4,-28.6%,x,0.4%,3.7%
CC(C)NC(=O)COC(=O)/C=C/c1ccco1,3.6%,2.4,14.2%,-11.1%,0.7%,50.1µM*
COc1ccc(-c2nc3c(c(SCC(=O)Nc4cccc(O)c4)n2)Cc2c(CO)cnc(C)c2O3)cc1,-8.2%,-62.5*!,-16.8%,14.9%,1.7%,-24.2%
